SMILES strings stand for the structures. The source made the active and inactive calls.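 Rule for the calls: active = potency under 20 µM; inactive = the rest.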

This experiment can be described thus: High Content Assay for Compounds that inhibit the Assembly of the Perinucleolar Compartment:Cell Migration. The note with it: PC3M cell invasion in 3D collagen microchannel, Hoechst imaging. From the text: The perinucleolar compartment (PNC) is a non-membrane-bound nuclear subdomain that is associated with but structurally distinct from the nucleolus. The PNC is a heritable trait, in which the number of PNCs per cell in daughter cells often mimics that of their mother cells. The PNC is heterogeneous in shape, is stable through interphase, disassembles during mitosis, and reassembles in early G1. The PNC is concentrated with newly synthesized RNA polymerase III (pol III) RNAs (MRP RNA, RNAse P H1 RNA, hY RNAs[hY1, 2, 5], Alu RNA, and SRP [7SL] RNA) and RNA binding proteins (nucleolin, PTB, CUG-BP, KSRP, Raver1, Raver2, and Rod). […] In collaboration between Sui Huang from Northwestern University and the NCGC, a high content assay was developed and screened. The hits were then tested in follow-up assays. High-content tumor cell migration assays in 3-dimensional extracellular matrices are powerful tools for modeling and understanding the biology of this critical step in the process of metastasis. However, most of the available methods are not amenable to the throughput required by studies of comparative pharmacology or small scale screening. For this reason, we worked with BellBrook Labs(R) to test our compounds in their automated high-content tumor cell invasion assays.[35] A standard screening-sized plate with an array of embedded microchannels was designed and constructed from common thermoplastics. NIH Chemical Genomics Center [NCGC] NIH Molecular Libraries Probe Centers Network [MLPCN] MLPCN Grant: MH082371 Assay Submitter (PI): Sui Huang, Northwestern University, Feinberg School of Medicine, Cell and Molecular Biology, Chicago, Illinois.
PC3M cells were tested for invasion through 3D fibrillar collagen in the Iuvo Single Microchannel Plate, in the presence of varying levels of test compounds. Channels were prefilled with 820 nL of 3-dimensional type I collagen at 1 mg/mL, through the input port. Following gelation, 2,000 PC3M cells were seeded into the output port using growth media (RPMI + 10% FBS with antibiotics) in a volume of 5 microL. Cells were incubated in a 37 masculineC incubator inside a humidified container to control evaporation (Bioassay dish, Corning). Media including test compounds was changed daily for 5 days. At the end of the assay, cells were fixed and stained with Hoechst 33342, then imaged with 4x objective under epifluorescence. Under these conditions, we can reliably identify cells across the 140 microm height range of the microchannel. Test compounds were serially diluted by a factor of 3, to produce 10 concentrations ranging from 50 or 100 microM to 2.5 nM.
`N=c1c2c(-c3ccccc3)c(-c3ccccc3)n(Cc3ccccc3)c2ncn1CCCO`: the Potency was 11.5 µM (active).

Regarding `COC(=O)c1c(-c2ccccc2)csc1NC(=O)c1c(-c2ccccc2)noc1C`, the call was inactive.

On to `O=C(Nc1cccnc1)c1cccs1`, for which the Potency was 1.6 µM (active).

As for `Cc1c(NC(=O)COC(=O)c2cc(-c3ccc(-c4ccccc4)cc3)nc3ccccc23)c(=O)n(-c2ccccc2)n1C`, the Potency is 0.117 µM (active).

`Cc1oc(-c2ccccc2Cl)nc1CSCC(=O)N1CCCC1`: the Potency was 6.2 µM (active).

In the case of `COc1ccc(-c2nc(NC(=O)c3n[nH]c(=O)c4ccccc34)sc2C)cc1`, the Potency is 3.8 µM (active).

`CN1c2ccccc2C(C)(C)C12CC(c1ccc(Cl)c(S(=O)(=O)N3CCCC3)c1)=NO2` (stereo unspecified): the Potency is 3.2 µM (active).

On to `CSc1nnc2c3ccccc3n(CCc3ccccc3)c2n1`, for which the Potency was 4.3 µM (active).

With `CCN(CC)C(=O)N1c2ccccc2C=Cc2ccccc21`, the Potency was 2.1 µM (active).

Consider `CCOC(=O)Cn1c(-c2nonc2NC(=O)c2ccccc2F)nc2ccccc21`, for which the compound was called inactive.

For the compound `COc1ccc(-n2c(SC(C)C(=O)Nc3ncc(Cl)cc3Cl)nc3ccccc32)cc1` (stereo unspecified), the call was inactive.

The record behind these values is PubChem BioAssay AID588722 (National Center for Advancing Translational Sciences (NCATS), 2011).
